A selection: hits, their analogues and other compounds. The true share with any hit is near 1.7%.
Mtb betalactam: beta-lactam sensitization of Mtb H37Rv; 330,000 compounds, 0.27% hits; inhibition, % at 25 µM; M. tuberculosis H37Rv growth with meropenem, percent inhibition; call rule not given here;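 further: growth measured after seven days incubation then overnight dye step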
RecA intein inh: blocks M. tuberculosis RecA intein splicing | inhibition, % (test concentration not listed) | 290,000 compounds, 0.75% hits | cell-free RecA intein splicing, fluorescence | AID 2221 | P9WHJ3; in the data active means inhibition above about 30%; inconclusive means no clear call, values can overlap the other calls
Target sequence (P9WHJ3 whole entry, looked up): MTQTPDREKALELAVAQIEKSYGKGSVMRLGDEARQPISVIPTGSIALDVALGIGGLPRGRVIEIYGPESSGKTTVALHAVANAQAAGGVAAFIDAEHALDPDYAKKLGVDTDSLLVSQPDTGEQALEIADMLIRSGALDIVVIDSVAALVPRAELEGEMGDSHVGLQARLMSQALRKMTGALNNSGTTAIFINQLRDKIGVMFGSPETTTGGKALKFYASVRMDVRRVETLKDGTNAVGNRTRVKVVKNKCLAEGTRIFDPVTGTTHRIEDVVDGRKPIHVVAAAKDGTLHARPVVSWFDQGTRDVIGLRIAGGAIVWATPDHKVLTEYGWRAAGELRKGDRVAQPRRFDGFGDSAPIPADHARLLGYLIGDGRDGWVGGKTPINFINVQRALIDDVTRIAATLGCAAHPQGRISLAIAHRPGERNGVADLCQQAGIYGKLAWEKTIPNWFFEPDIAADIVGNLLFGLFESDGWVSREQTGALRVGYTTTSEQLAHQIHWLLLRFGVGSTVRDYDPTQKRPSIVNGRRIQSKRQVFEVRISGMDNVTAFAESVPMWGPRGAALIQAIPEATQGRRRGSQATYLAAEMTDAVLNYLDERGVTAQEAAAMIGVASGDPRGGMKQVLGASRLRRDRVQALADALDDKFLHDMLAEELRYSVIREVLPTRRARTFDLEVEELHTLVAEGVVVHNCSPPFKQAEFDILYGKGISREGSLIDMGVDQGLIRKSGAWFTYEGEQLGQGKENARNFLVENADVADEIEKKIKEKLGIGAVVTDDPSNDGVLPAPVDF
CCHF vOTU inh: blocks the CCHF virus ovarian tumor domain protease; CCHFV vOTU protease, Pep-AMC fluorescence; 370,000 compounds, 0.55% hits; inhibition, % at 11.5 µM; in the data active means inhibition above about 30%
PfHsp40 yeast: rescue of PfHsp40-mediated yeast toxicity; S. cerevisiae expressing PfHsp40, growth rescue, ATP luminescence; growth rescue, % at 12.5 µM; 340,000 compounds, 0.68% hits; AID 504582; in the data active means growth rescue above about 28%, passing the limit was not always enough; inconclusive means no clear call, values can overlap the other calls;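 further: yeast W303a lacking pdr1 and pdr3 grown in galactose medium; growth measured after three days at 30 °C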
Mtb hypoxia rep: Mtb hypoxia fluorescent reporter inhibition | AID 1159583 | 300,000 compounds, 0.1% hits | fluorescence inhibition, % (no concentration beside the values) | M. tuberculosis hypoxia-regulated fluorescent reporter, fluorescence; in the data active means fluorescence inhibition mostly above about 23%, no sharp cut-off; inactive means mostly below about 17%
Numbers stand for hits; ! = not active in a repeat.

Results for CCN(CC)C(=O)c1[nH]cnc1C(=O)NC(C)C(=O)OCc1ccccc1 (stereo unspecified) ?
Mtb hypoxia rep: inactive

Results for N#Cc1cc([N+](=O)[O-])ccc1NC(=O)COC(=O)CCC1CCCCC1 ?
Mtb betalactam: inactive; RecA intein inh: 59.9; CCHF vOTU inh: inactive

What do the screens show for `CC(C)C[C@@]12C(=O)N(c3ccc(Br)cc3)C(=O)N1C(c1ccc(Br)cc1)C1C(=O)N(C(C)(C)C)C(=O)C12` (stereo partly specified)?
Mtb hypoxia rep: inactive

Results for CC(/C=N/n1c(COc2ccccc2)n[nH]c1=S)=C\c1ccccc1 ?
Mtb betalactam: inactive; RecA intein inh: inactive; CCHF vOTU inh: inactive; PfHsp40 yeast: 67

How did Cc1c(C=NNC(=O)c2cc3ccccc3o2)c2ccccc2n1C do in these assays?
Mtb hypoxia rep: inactive

What do the screens show for `CCOC(=O)C1C2COc3ccccc3C2N2C(=O)CNC(=O)[C@@]12C` (stereo partly specified)?
Mtb hypoxia rep: inactive

What do the screens show for `O=C(NN=C(c1ccccc1)c1ccccn1)c1ccccc1`?
Mtb betalactam: inactive; CCHF vOTU inh: inactive; PfHsp40 yeast: 44.4

What do the screens show for `O=C1CC(c2ccccc2)c2cccc(F)c21` (stereo unspecified)?
Mtb betalactam: inactive; RecA intein inh: inactive; CCHF vOTU inh: inactive; PfHsp40 yeast: 39; Mtb hypoxia rep: inactive

What do the screens show for `Cc1ccc(-c2csc(NC(=O)CSc3nc(C)cc(=O)[nH]3)n2)cc1`?
Mtb betalactam: inactive; RecA intein inh: inactive; CCHF vOTU inh: inactive; Mtb hypoxia rep: inactive

Results for COc1ccc(Oc2coc3cc(OC(=O)/C=C/c4ccccc4)ccc3c2=O)cc1 ?
Mtb betalactam: inactive; RecA intein inh: inactive; CCHF vOTU inh: inactive; PfHsp40 yeast: 95; Mtb hypoxia rep: inactive

How did COc1ccc(CC(=O)Nc2cccc(-c3csc(C)n3)c2)cc1 do in these assays?
Mtb betalactam: inactive; RecA intein inh: inactive; CCHF vOTU inh: inactive; PfHsp40 yeast: inactive; Mtb hypoxia rep: inactive

How did O/N=C/c1cc(Br)ccc1OCc1cccc(F)c1 do in these assays?
Mtb betalactam: inactive; RecA intein inh: inactive; CCHF vOTU inh: inactive; PfHsp40 yeast: 279.2

How did O=C1CC(c2cccnc2)=NN1c1ccccc1 do in these assays?
Mtb betalactam: inactive; RecA intein inh: 64; CCHF vOTU inh: inactive; PfHsp40 yeast: 91; Mtb hypoxia rep: inactive

How did C#CCOCCOCCOCCNc1nc(N2CCN(C(=O)C(CCCN=C(N)N)n3cc(C(N)C(C)CC)nn3)CC2)nc(N2CCN(C(=O)C(C(C)O)n3cc(C(N)CCCCN)nn3)CC2)n1 (stereo unspecified) do in these assays?
Mtb hypoxia rep: inactive

What do the screens show for `COC(=O)c1ccc(Cn2cc(C(F)(F)F)ccc2=O)cc1`?
Mtb betalactam: inactive; RecA intein inh: inactive; CCHF vOTU inh: inactive; PfHsp40 yeast: inactive; Mtb hypoxia rep: inactive

Results for COc1ccc(C=NNC(=O)c2ccc(COc3cccc4cccnc34)cc2)cc1OC ?
Mtb hypoxia rep: inactive

How did COC(=O)C1=C(C)OC(N)=C(C#N)C1c1c(C)nn(-c2ccccc2)c1Cl (stereo unspecified) do in these assays?
Mtb betalactam: inactive; RecA intein inh: inactive; CCHF vOTU inh: inactive; PfHsp40 yeast: inactive; Mtb hypoxia rep: inactive

What do the screens show for `O=C(c1ccc(C(=O)N2CCCc3ccccc32)s1)N1CCCc2ccccc21`?
Mtb betalactam: inactive; RecA intein inh: inactive; CCHF vOTU inh: inactive; PfHsp40 yeast: 51; Mtb hypoxia rep: inactive

What do the screens show for `CCC(C)Nc1nc(Cl)nc(N(C#N)CN2C(=O)c3ccccc3S2(=O)=O)n1` (stereo unspecified)?
Mtb betalactam: inactive; RecA intein inh: 37; CCHF vOTU inh: inactive; PfHsp40 yeast: inactive

How did Cn1cccc1CC(=O)N/N=C/C(Cl)=C/c1ccccc1 do in these assays?
Mtb betalactam: inactive; RecA intein inh: inactive; CCHF vOTU inh: inactive; PfHsp40 yeast: inactive

Results for CCOC(=O)c1cnc(-n2nc(C)cc2C)nc1NC1CCCC1 ?
Mtb betalactam: inactive; RecA intein inh: inactive; CCHF vOTU inh: inactive; PfHsp40 yeast: 163

Results for Cc1cc(C)nc(OC(=O)c2c(Cl)cc(Cl)cc2Cl)n1 ?
Mtb betalactam: inactive; RecA intein inh: inactive; CCHF vOTU inh: inactive; PfHsp40 yeast: inactive; Mtb hypoxia rep: inactive

Results for O=C1COc2ccc(S(=O)(=O)N3CCN(c4cccc(Cl)c4)CC3)cc2N1 ?
Mtb betalactam: inactive; RecA intein inh: inactive; CCHF vOTU inh: inactive; PfHsp40 yeast: 53; Mtb hypoxia rep: inactive

How did COCCNS(=O)(=O)c1ccc(-c2ccc(C)cc2)cc1 do in these assays?
RecA intein inh: inactive; CCHF vOTU inh: inactive; PfHsp40 yeast: inactive; Mtb hypoxia rep: 77

Results for O=C(Nc1cccc(Cl)c1N1CCCCC1)c1ccc2c(c1)OCCO2 ?
Mtb betalactam: inactive; RecA intein inh: inactive; CCHF vOTU inh: inactive; PfHsp40 yeast: inactive; Mtb hypoxia rep: inactive

How did COc1ccc(C(=O)C=Cc2ccc(O)cc2)c(O)c1CC=C(C)C do in these assays?
Mtb hypoxia rep: inactive

How did CC(=NNC(=O)c1ccccc1)c1cccc(Br)c1 do in these assays?
Mtb hypoxia rep: inactive

What do the screens show for `CCCc1nc2ccc(NC(=O)c3cccs3)cc2c(=O)n1Cc1ccc(Cl)cc1`?
Mtb betalactam: inactive; RecA intein inh: inactive; CCHF vOTU inh: inactive; PfHsp40 yeast: inactive; Mtb hypoxia rep: inactive

What do the screens show for `F[B-](F)(F)c1cc2ccccc2s1`?
CCHF vOTU inh: inactive; PfHsp40 yeast: inactive

Results for N[C@@H]1CCCC[C@H]1N.O=C(O)C(=O)O.[Pt] ?
Mtb betalactam: inactive; RecA intein inh: 50

Results for O=C(Cc1ccc(Cl)cc1)NCCc1c[nH]c2ccccc12 ?
Mtb betalactam: inactive; RecA intein inh: inactive; CCHF vOTU inh: inactive; PfHsp40 yeast: inactive

What do the screens show for `O=[N+]([O-])c1cc(Br)ccc1NS(=O)(=O)c1ccccc1`?
CCHF vOTU inh: inactive; PfHsp40 yeast: 64.8; Mtb hypoxia rep: inactive

What do the screens show for `CN(C)CCCNCCCNC(=O)C(=NO)c1ccccn1`?
Mtb hypoxia rep: inactive

Results for COC(=O)c1nnn(CC(=O)Nc2cccc(OC)c2)c1C(=O)OC ?
Mtb betalactam: inactive; RecA intein inh: inactive; CCHF vOTU inh: inactive; PfHsp40 yeast: 80.0

What do the screens show for `Cc1ccc(CN2C(Cc3ccccc3)C(=O)CS2(=O)=O)cc1` (stereo unspecified)?
Mtb hypoxia rep: inactive

Results for C=CCn1c2ccccc2c(=O)c2cc(C#Cc3ccccn3)ccc21 ?
Mtb betalactam: inactive; CCHF vOTU inh: inactive; PfHsp40 yeast: 29

Results for CN1CCN(c2nc(-c3ccco3)cc(C(F)(F)F)n2)CC1 ?
Mtb betalactam: inactive; RecA intein inh: inactive; PfHsp40 yeast: inactive; Mtb hypoxia rep: inactive

What do the screens show for `COc1ccccc1C(=O)NNC(=S)NC(=O)c1cc(OC)c(OC)c(OC)c1`?
Mtb betalactam: inactive; RecA intein inh: inactive; CCHF vOTU inh: inactive; PfHsp40 yeast: 61.6; Mtb hypoxia rep: inactive

Results for CCOc1ccc(Br)cc1C=NO ?
Mtb hypoxia rep: inactive

Results for COC(=O)Cc1cc(=O)n(-c2ccccc2)[nH]1 ?
Mtb betalactam: inactive; RecA intein inh: 50; CCHF vOTU inh: inactive; PfHsp40 yeast: 51; Mtb hypoxia rep: inactive

How did COc1ccc(NC(=O)N(C)CC2Oc3c(NC(=O)Nc4ccc(C(F)(F)F)cc4)cccc3C(=O)N(C(C)CO)CC2C)cc1 (stereo unspecified) do in these assays?
Mtb hypoxia rep: inactive

Screening data (PubChem BioAssay)
